Pf apPOL inh: Pf-apPOL DNA polymerase inhibition; AID 1794808; Recombinant Pf-apPOL, molecular beacon fluorescence, 1.5 h; inhibition, % at 10 µM; hit rate 0.25% among 210,000
mHTT CaM bind: disrupts binding of mutant huntingtin to calmodulin | AID 1671202 | hit rate 3.6% among 190,000 | inhibition, % at 15 µM | P42858 | AlphaScreen His-mHTT/GST-CaM binding, luminescence
Each line names hits and unclear results; the compound was inactive in the other large screens. The entries come from a sample that favours hits as a whole. No stated cut-off is given here; in the data, active means inhibition above about 50%; inactive means the rest.

CCCn1cnc2ccc(-c3noc(Cc4cccs4)n3)cc21	none
CC(=O)Nc1cnc(-c2ccc(C)cc2)nc1	none
CC(C)Cn1cc2c3c(cccc31)CN(C(=O)c1ccccn1)CC2	mHTT CaM bind 88.3
CCOC(=O)c1cccc(NC(=O)N2CCC3(CC2)Nc2cc(F)ccc2-n2cccc23)c1	mHTT CaM bind 68
Cc1nc2sccn2c1-c1csc(Nc2cccc(O)c2)n1	mHTT CaM bind 73
Cc1ccc(C(=O)NC(=S)NCC2COc3ccccc3O2)cc1 (centres undefined)	none (no result: mHTT CaM bind)
COc1ccccc1N1COc2ccc(F)cc2C1	none
CCN(c1cccc(C)c1)C(C(=O)Nc1ccc(OC)cc1)c1cc2c(cc1[N+](=O)[O-])OCO2 (centres undefined)	none
CCc1c(C)[nH]n(-c2nn[nH]n2)c1=O	mHTT CaM bind 99.5 (no result: Pf apPOL inh)
O=c1ccc(-c2noc(-c3cc(F)ccc3Cl)n2)c[nH]1	none
O=C(Nc1ccc2c(N3CCOCC3)ncnc2c1)c1ccc(Cl)cc1	none
O=C(Cn1ccc2c(=O)[nH]ccc21)Nc1ccccc1Cl	Pf apPOL inh 82.4
Cc1cccc(OCCCn2ccnc2)c1C	none
CN(C)c1ccc(-c2nc(-c3ccc(=O)n(C)c3)no2)cc1	none
Cc1ccc(Cl)cc1N1CCN(C(=O)c2ccc(Cn3cncn3)cc2)CC1	mHTT CaM bind 89
CC(C)C(=O)N1CCN(c2ccc(F)c(Cl)c2)C(=O)C1C (centres undefined)	none
COc1cccc(C(=O)Nc2nnc3ccccn23)c1	mHTT CaM bind 71
O=C(CC(=O)c1ccc([N+](=O)[O-])cc1)Nc1ccc2c(c1)OCO2	mHTT CaM bind 51
Cc1ccccc1Cc1c(C)nc2c(C(=O)NCCc3ccccc3)cnn2c1C	mHTT CaM bind 51.0
COc1cccc2cc(C(N)=O)c(=Nc3ccc(C(F)(F)F)cc3)oc12	none
CN1CCN(Cc2cc([N+](=O)[O-])c(O)c3ncccc23)CC1	mHTT CaM bind 100
COc1ccc(O)c(CNC2CCN(c3ccc(C(=O)NC4CC4)cn3)C2)c1 (centres undefined)	none
COc1ccc(Br)cc1/C=C1/C(=O)N(c2ccccc2)N=C1C	none
CCN(CCCNC(=O)c1ccc2c(c1)NC(=O)C1CCCN21)Cc1ccccc1 (centres undefined)	Pf apPOL inh 50.4
COc1ccc(C2CC(c3ccccc3Cl)=NN2C(=O)CN(C)C(C)=O)cc1 (centres undefined)	mHTT CaM bind 95.7
Cc1nc2ccccc2c(=O)n1-c1ccc(NC(=O)c2ccc(Cl)s2)cc1	none
CC1CCN(c2ncc3c(n2)CCN(Cc2cccc(F)c2F)C3)CC1	mHTT CaM bind 74
COCCNC(=O)c1cnn2c(C)c(Cc3cccc(Br)c3)c(C)nc12	mHTT CaM bind 63
COc1cccc(-c2nc3cc(N=Cc4cc(C(=O)O)ccc4O)ccc3o2)c1	none
CC1=C(C#N)c2nc(N)c(C#N)c(C)c2/C1=C/c1ccc(O)cc1	mHTT CaM bind 64
Cc1ccccc1CS(=O)(=O)CCC(=O)NCCc1ccccc1	none
Cc1cc(C)cc(C(=O)N2CCC3(CC2)NC(=O)N(Cc2ccccc2)C3=O)c1	none
COc1ccccc1NC(=O)N1CCCCCC1c1cccs1 (centres undefined)	none
Cn1nc(C(=O)NCc2ccc(F)cc2)c2c1CCN(C(=O)CC1CCCC1)C2	mHTT CaM bind 75.8
COCCC1CCN(C(=O)Cc2cccc(C)c2)CC1	none
CC(C)CNC(=O)c1ccc(NC(=O)CCC(=O)O)cc1	none
CC(=O)N1CCc2[nH]c3ccc(C(=O)N4CCOCC4)cc3c2C1	none
O=C(NCc1cccs1)NCC1(c2ccccc2)CCOCC1	none
O=C(Nc1ccc(Oc2ccccc2)cc1)C(F)(F)F	none
Cc1cc(C)n2nc(SC(C)C(=O)NCc3ccccc3Cl)nc2n1 (centres undefined)	Pf apPOL inh 60
CCOC(=O)c1ccc(NC(=O)N2CCC3(CC2)Nc2cc(F)ccc2-n2cccc23)cc1	mHTT CaM bind 56
COc1ccccc1-c1nnc(NC(=O)C2CC(=O)N(c3ccc(F)cc3)C2)o1 (centres undefined)	none
CC1(C)C(C=C(Cl)Cl)C1C(=O)Nc1cccc(C(=O)O)c1 (centres undefined)	none
CN1CCN(C(=O)c2ccccc2N2CCC(NC(=O)CC(C)(C)C)CC2)CC1	none
CN(C)c1ncncc1N1CCC(C(=O)N2CCN(c3ccccc3F)CC2)CC1	none
Cn1nc(-c2nc(-c3ccccc3)no2)c2c1CCN(C(=O)c1cccs1)C2	none
O=C(NCCc1ccccc1)N1CCC2(CC1)Nc1ccccc1-n1cccc12	mHTT CaM bind 69
O=C(Oc1cccc(C(F)(F)F)c1)c1c(-c2ccccc2)nnc2ccccc12	none (no result: mHTT CaM bind)
CC1=NN(C(=O)c2cc(Br)ccc2O)C(O)(c2ccccc2)C1 (centres undefined)	mHTT CaM bind 98.0
COc1ncc(C(=O)Nc2ccc(F)c(Cl)c2)c(C)n1	none
O=C1CC(c2ccccc2)CC2=C1C(c1ccc(Cl)cc1)Nc1ccccc1N2 (centres undefined)	none
CC(=O)c1ccc(-c2c([C@H]3[C@@H]4C=CCC[C@@]4(C)C(=O)N3Cc3ccccc3)ccc3ccccc23)cc1	mHTT CaM bind 101
ClC(Cl)(Cl)CCCCn1nnc2ccccc21	mHTT CaM bind 100
CCn1cnnc1C1CCCCN1C(=O)Cc1ccsc1 (centres undefined)	none
CCN1c2cc(C)ccc2-n2cccc2C12CCN(C(=O)Nc1cccc(F)c1)CC2	mHTT CaM bind 71.9
Cn1nc(C(=O)NCc2ccccc2)c2c1CCN(C(=O)c1ccco1)C2	none
O=C1CC(NCCCN2CCOCC2)C(=O)N1c1ccc(N=Nc2ccccc2)cc1 (centres undefined)	none
CN(C)c1ccc(-c2nc3n(n2)C(c2ccccc2)C2=C(CCCC2=O)N3)cc1 (centres undefined)	none
Cc1cccc(NCN2C(=O)S/C(=C\c3ccccc3F)C2=O)c1	mHTT CaM bind 54.0
O=C1N(CC[C@@H](O)c2ccccc2)CCC12CCC(c1ccccc1)CC2 (some centres undefined)	none
Cc1ccc(S(=O)(=O)N2CCCC(C)(C(=O)NCc3ccccc3)C2)cc1 (centres undefined)	none
COc1cc(/C=C2\NC(=O)NC2=O)cc(Cl)c1OC	none
Cc1ccc(N2CCN(C(=O)C3CCCC3)C(C)C2=O)cc1Cl (centres undefined)	none
Cc1nc2ccccc2n1C(=O)c1ccc(F)cc1	none
CCC(C)(C(=O)NC1CCCC1)N(Cc1cccs1)C(=O)C1CCC(=O)N1 (centres undefined)	none

Screening data from PubChem.
